Reference: PubChem BioAssay (Tox21)
Inconclusive results are not listed. Active and inactive are the calls of the source. Unless noted, calls come from the whole dose curve; as a rule, active = well fitted curve in the direction sought with a large enough effect in the repeat runs; inconclusive = weak or mixed curves; inactive = flat fitted curve, though single readings scatter.

What was measured:
[1] = qHTS assay to test for compound auto fluorescence at 535 nm (green) in HEK293 cells (AID 720680)
[2] = qHTS assay to test for compound auto fluorescence at 460 nm (blue) in HEK293 cell free culture (AID 720681)
How it was run: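 Blue fluorescence (Ex 405/Em 460 nm, triamterene-equivalent) was read immediately after pin transfer of compound or DMSO into medium (DMEM, 10% FBS) without cells.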

[3] = qHTS assay to test for compound auto fluorescence at 535 nm (green) in HEK293 cell free culture (AID 720682)
How it was run: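 DMEM + 10% FBS, cell-free; cpd or DMSO pinned in; Ex485/Em535 read; output as fluorescein-equivalent signal.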

[4] = qHTS assay to test for compound auto fluorescence at 590 nm (red) in HEK293 cell free culture (AID 720683)
How it was run: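 Red-channel autofluorescence of compounds in culture medium (DMEM, 10% FBS), no cells, measured at 540/590 nm. Rose Bengal sodium is the reference fluorophore for equivalence.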

[5] = qHTS assay to test for compound auto fluorescence at 590 nm (red) in HepG2 cell free culture (AID 720684)
How it was run: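 No cells present: MEM + 10% FBS only. Compound pinned in, red label read (540/590 nm). Activity = fluorescence equivalent to Rose Bengal sodium.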

[6] = qHTS assay to test for compound auto fluorescence at 460 nm (blue) in HepG2 cell free culture (AID 720685)
How it was run: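 Cell-free plates of MEM plus 10% FBS received 23 nL compound or DMSO vehicle; blue-channel (405/460 nm) intensity scored against triamterene as reference fluorophore.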

[7] = qHTS assay to test for compound auto fluorescence at 535 nm (green) in HepG2 cell free culture (AID 720686)
[8] = qHTS assay to test for compound auto fluorescence at 460 nm (blue) in HepG2 cells (AID 720687)
How it was run: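 Blue-channel autofluorescence (Ex/Em 405/460 nm, triamterene-equivalent) was measured after 1 hr compound exposure at 37 C, 5% CO2. Cells were HepG2, plated overnight at 37 C in MEM plus 10% FBS.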

[9] = target: Glucocorticoid receptor (Homo sapiens) (UniProt P04150); assay: qHTS assay to identify small molecule agonists of the glucocorticoid receptor (GR) signaling pathway (AID 720691; active = well fitted activation curve with a large enough effect in the signal ratio in the repeat runs, not every such curve was filed as active; the % refers to the signal ratio)
Chain of Glucocorticoid receptor (Homo sapiens) (P04150 whole entry, looked up): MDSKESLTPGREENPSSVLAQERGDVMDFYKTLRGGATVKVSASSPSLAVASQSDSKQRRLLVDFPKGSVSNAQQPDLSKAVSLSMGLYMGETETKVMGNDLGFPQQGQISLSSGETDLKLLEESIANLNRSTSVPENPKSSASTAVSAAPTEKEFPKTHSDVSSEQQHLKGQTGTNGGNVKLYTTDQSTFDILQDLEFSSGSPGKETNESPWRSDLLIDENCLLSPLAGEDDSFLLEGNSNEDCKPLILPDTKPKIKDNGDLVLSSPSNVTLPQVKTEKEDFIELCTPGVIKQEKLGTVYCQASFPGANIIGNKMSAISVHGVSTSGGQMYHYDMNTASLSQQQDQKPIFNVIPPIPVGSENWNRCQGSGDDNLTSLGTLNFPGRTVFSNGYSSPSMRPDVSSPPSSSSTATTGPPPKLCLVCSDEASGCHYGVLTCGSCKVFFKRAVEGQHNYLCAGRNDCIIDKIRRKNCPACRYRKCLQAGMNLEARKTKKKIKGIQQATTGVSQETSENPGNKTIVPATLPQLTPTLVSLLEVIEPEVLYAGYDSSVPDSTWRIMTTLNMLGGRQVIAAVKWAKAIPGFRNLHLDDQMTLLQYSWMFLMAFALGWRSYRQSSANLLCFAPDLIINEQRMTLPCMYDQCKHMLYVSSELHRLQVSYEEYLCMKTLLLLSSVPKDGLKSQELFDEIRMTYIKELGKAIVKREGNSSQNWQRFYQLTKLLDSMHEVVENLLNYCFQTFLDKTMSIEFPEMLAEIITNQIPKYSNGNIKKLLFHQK
How it was run: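 A HeLa cervical cancer line expressing GR and a glucocorticoid response element-driven beta-lactamase gene is treated with compounds for 18 h; LiveBLAzer B/G FRET substrate is then applied and fluorescence read.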

[10] = target: Glucocorticoid receptor (Homo sapiens) (UniProt P04150); assay: qHTS assay to identify small molecule antagonists of the glucocorticoid receptor (GR) signaling pathway (AID 720692; active = well fitted inhibition curve with a large enough effect in the signal ratio in the repeat runs, not every such curve was filed as active; the % refers to the signal ratio)
How it was run: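 GRE-bla HeLa line, dex-stimulated (5 nM final). Compound exposure 18 h, 37 C. Beta-lactamase FRET read after 2 h RT substrate.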

Measured: Potency

CC(C)CC(=O)CC(C)CC(C)C (configuration not stated)
inactive: all assays above

NCCN1CCNCC1
not listed: [9] | [10]
inactive: all other assays above

COC(=O)c1cccnc1
not listed: [9]
inactive: all other assays above

Cc1ccc(S(=O)(=O)N=C=O)cc1
inactive: all assays above

c1ccc2c(c1)Cc1ccccc1-2
not listed: [9]
inactive: all other assays above

CCNc1cccc(C)c1
not listed: [9] | [10]
inactive: all other assays above

CC(=O)Oc1ccc(C)cc1
not listed: [9]
inactive: all other assays above

CC1(C)CC(N)CC(C)(CN)C1 (configuration not stated)
not listed: [9]
inactive: all other assays above

CC(=O)OCCOC(C)=O
inactive: all assays above

COc1ccc(N)c(C)c1
not listed: [7] | [9] | [10]
inactive: all other assays above

CC(O)CC(C)(C)O (configuration not stated)
inactive: all assays above

O=[N+]([O-])c1ccc2nc[nH]c2c1
not listed: [7] | [9] | [10]
inactive: all other assays above

C=CC(=O)OCCC(=O)O
not listed: [10]
inactive: all other assays above

NCCNCCN
not listed: [9] | [10]
inactive: all other assays above

CCCCCCCO
inactive: all assays above

CCCCCCCC=O
not listed: [9] | [10]
inactive: all other assays above

CCCCCC(=O)O
not listed: [9] | [10]
inactive: all other assays above

Nc1ccc(Cl)c(N)c1
not listed: [9] | [10]
inactive: all other assays above

O=C(O)Cn1c(=O)n(Cc2ccc(Br)cc2F)c(=O)c2ccc(Cl)cc21
not listed: [7] | [9] | [10]
inactive: all other assays above

CNC(=O)Oc1ccc2c(c1)[C@]1(C)CCN(C)[C@@H]1N2C
not listed: [9] | [10]
inactive: all other assays above

CCCCCCCCCCCCCCCC(=O)OC(C)C
not listed: [7] | [9] | [10]
inactive: all other assays above

O=C(O)CCCCCCCCC(=O)O
not listed: [9] | [10]
inactive: all other assays above

NC(=S)NNC(N)=S
inactive: all assays above

CC(C)OP(=O)(CP(=O)(OC(C)C)OC(C)C)OC(C)C
not listed: [9] | [10]
inactive: all other assays above

CCCCCCCCCCN
not listed: [7]
inactive: all other assays above

CC(CCO)CC(C)(C)C (configuration not stated)
not listed: [9]
inactive: all other assays above

CCO[Si](CCC#N)(OCC)OCC
not listed: [9]
inactive: all other assays above
